# Measured values as given in PubChem BioAssay.
# Values joined by “and” are separate entries in the source; they are usually repeats but may differ in a detail not shown here. Equal entries are not always repeated. Active and inactive are the calls of the source. Unless noted, no stated cut-off is given here; in the data, active means parasite load remaining mostly below about 12% (no sharp cut-off); inactive means mostly above about 10%.
# Experiments:
# [1] = suppressors of polyQ aggregation in yeast, 75Q-TubU reporter (AID 1593); conditions: Yeast 75Q polyglutamine aggregation reporter
# [2] = inhibitors of mitochondrial cytochrome c release, biochemical, purified mitochondria (AID 1603); conditions: stronger effect = lower value;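 further: mouse liver mitochondria challenged with calcium chloride; signal normalized to the plate average as 100%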
# [3] = inhibitors of polyQ protein aggregation (AID 1604); conditions: polyglutamine-induced protein aggregation inhibition assay; stronger effect = higher value; tested at 2.5 µM
# [4] = liver-stage malaria parasite growth inhibition, primary screen, cell-based, HepG2, luciferase luminescence, HepG2 viability (AID 624349);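 further: 100% = mean of DMSO negative control wells on the same plate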; conditions: P. berghei liver stage in HepG2, luciferase luminescence, concentration not given here; parasite load remaining: stronger effect = lower value; viability: measured here: HepG2 viability without parasites
# [5] = stimulators of nuclear beta-catenin in C2C12, primary screen, imaging, WNT3A-conditioned medium, mouse C2C12, NPC library (AID 1117326; in the data active means nuclear beta-catenin stimulation mostly above about 4.2%, no sharp cut-off; inactive means mostly below about 10%); conditions: stronger effect = higher value
# [6] = stimulators of insulin release from INS-1E, primary screen, cell-based, 5 mM glucose, NPC library (AID 1117329;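 active means compound raises insulin release from rat beta cells at 5 mM glucose, no numeric limit stated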); conditions: rat INS-1E insulin secretion, at 10 µM, stronger effect = higher value
# [7] = growth inhibition of GSK3B-pretreated HCT116 cells – cell-based, CellTiter-Glo, 0.2 to 20 µM (AID 1117336;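 active means compounds lowering colon cancer cell viability after pretreatment blocking the GSK3B kinase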); conditions: HCT116 viability after GSK3B inhibitor, at 20 µM, stronger effect = higher value
# [8] = inhibition of endothelial tube formation, primary screen, imaging, VEGF stimulated, CD31 staining, tube area, NPC library (AID 1117340;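 active means compound that reduces growth-factor-driven endothelial tube area in a mixed cell culture, no cutoff stated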); conditions: VEGF-stimulated ADSC/ECFC co-culture, at 10 µM, stronger effect = higher value
# [9] = glucagon-like peptide 1 release enhancers, primary assay, NCI-H716 cell line, NPC library (AID 1117341;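 active means compound raises GLP1 secretion from the human gut endocrine cells, with no numeric limit stated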); conditions: NCI-H716 cells, at 10 µM, stronger effect = higher value
# [10] = HCT116 colon cancer cell growth inhibition, primary screen, CellTiter-Glo luminescence, NPC library (AID 1117342;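 active means compounds that lower survival of HCT116 colon cancer cells in the luminescence readout, no numeric limit stated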); conditions: at 20 µM (top of the series)
# [11] = CellTiter-Glo luminescent readout of SW480 viability loss, NPC library primary (AID 1117343;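 active means compounds that lower viability of the colon cancer cells in the luminescence readout, with no numeric limit stated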); conditions: CellTiter-Glo luminescence; at 20 µM (top of the series)
# [12] = decreased DLD-1 cellular survival, CellTiter-Glo luminescent readout, NPC compound collection, primary HTS (AID 1117346;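 active means compounds that lower survival of DLD-1 colon cancer cells in the luminescence readout, no cutoff given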); conditions: DLD-1 viability, CellTiter-Glo luminescence; at 20 µM (top of the series)
# [13] = molecular target: 6-phosphogluconate dehydrogenase, decarboxylating (Homo sapiens) (UniProt P52209); assay: 6PGD enzyme inhibitors, primary screen, biochemical, human, recombinant enzyme, NADPH absorbance (AID 1159550;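 active means at least 20% inhibition of 6-phosphogluconate dehydrogenase activity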); conditions: recombinant 6PGD, NADPH absorbance 341 nm; at 10 µM; stronger effect = higher value
# [14] = tested on: Aerobactin synthetase IucA (Klebsiella pneumoniae hvKP1); assay: Biochemical IucA enzyme inhibition primary screen of the Spectrum library (AID 1346200; call rule not given here;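 further: 100% = wells without compound and 0% = wells lacking enzyme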); conditions: malachite green pyrophosphate, A620, at 8 µM, stronger effect = lower value
# [15] = sensitizers of A549 cells to miR-34 induction, primary screen, imaging, A549 dox-inducible miR-34, nuclei and caspase counts (AID 1347080;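 active means compounds whose cell count with miR-34 switched on is under 0.7 times the count with it off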); conditions: A549 miR-34 inducible, Hoechst nuclei count, 48 h
# [16] = molecular target: NAD(+) hydrolase SARM1 (Homo sapiens) (UniProt Q6SZW1); assay: SARM1 TIR NADase inhibitors, cell lysate, NAD-Glo luminescence (AID 1508614;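 active means compound whose remaining NAD level is above about 45 nM, limit read from the data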); conditions: SAM-TIR HEK293T lysate NADase, at 1 µM, stronger effect = higher value
# [17] = molecular target: Mitogen-activated protein kinase 7 (Homo sapiens) (UniProt Q13164); assay: ERK5 transactivation activators in reporter cells, primary screen, cell-based, HTS (AID 1508626;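 active means luciferase signal above three times the same-plate solvent-only control wells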;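 further: luciferase driven by Gal4-ERK5 fusion binding five Gal4 sites before minimal TATA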); conditions: HeLa Gal4-ERK5 transactivation, 18 h, at 5 µM, stronger effect = higher value
# [18] = differential killing of epithelial or mesenchymal cells, primary screen, imaging, PC-3E GFP, TEM4-18 mCherry, co-culture (AID 1345086;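 active means compounds killing one labelled cell type while sparing the other, by normalised counts and ratio limits, not self-fluorescent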;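 further: cells exposed to compound for 72 h before imaging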;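 on red/green cell ratio (normalised): normalised mesenchymal count divided by normalised epithelial count so high means epithelial killing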); conditions: imaging cell counts, at 1 µM
# [19] = survival rescue of mitochondrial mutant cells in low glucose, primary screen, MELAS cybrids, Rieske KO mouse fibroblasts, CellTiter-Glo (AID 1508586;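 active means mean z-score across replicates of 1.96 or higher in either the MELAS or the Rieske mutant cell line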;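 further: z relative to plate mean and SD of compound and empty wells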)
# [20] = measured here: relative caspase fold change +Dox/-Dox
# [21] = measured here: total cells with miR-34 induction, stronger effect = lower value
# [22] = measured here: total cells without miR-34 induction
# Chain of Mitogen-activated protein kinase 7 (Homo sapiens) (Q13164 whole entry, looked up, the tested form may be a part): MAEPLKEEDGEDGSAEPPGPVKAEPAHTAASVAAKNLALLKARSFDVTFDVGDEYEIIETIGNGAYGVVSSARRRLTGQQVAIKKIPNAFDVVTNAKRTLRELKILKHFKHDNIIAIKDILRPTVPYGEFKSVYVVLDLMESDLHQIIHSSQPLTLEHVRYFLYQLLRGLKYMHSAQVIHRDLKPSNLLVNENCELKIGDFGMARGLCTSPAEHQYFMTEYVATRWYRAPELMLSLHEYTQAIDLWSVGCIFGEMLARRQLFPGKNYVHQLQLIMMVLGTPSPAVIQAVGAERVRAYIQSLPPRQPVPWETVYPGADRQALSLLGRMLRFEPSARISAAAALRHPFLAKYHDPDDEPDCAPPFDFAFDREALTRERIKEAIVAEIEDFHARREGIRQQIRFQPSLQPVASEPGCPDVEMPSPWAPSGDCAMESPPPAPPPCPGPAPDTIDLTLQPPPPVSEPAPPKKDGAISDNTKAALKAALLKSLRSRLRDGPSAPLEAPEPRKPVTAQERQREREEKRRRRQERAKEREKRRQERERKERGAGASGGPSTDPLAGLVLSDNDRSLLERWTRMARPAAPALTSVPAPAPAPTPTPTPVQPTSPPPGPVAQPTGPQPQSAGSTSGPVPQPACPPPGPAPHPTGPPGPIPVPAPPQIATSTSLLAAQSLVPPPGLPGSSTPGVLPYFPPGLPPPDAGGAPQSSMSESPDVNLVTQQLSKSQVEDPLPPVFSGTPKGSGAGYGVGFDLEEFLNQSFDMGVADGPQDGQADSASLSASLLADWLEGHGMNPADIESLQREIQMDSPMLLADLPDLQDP
# Chain of 6-phosphogluconate dehydrogenase, decarboxylating (Homo sapiens) (P52209 whole entry, looked up): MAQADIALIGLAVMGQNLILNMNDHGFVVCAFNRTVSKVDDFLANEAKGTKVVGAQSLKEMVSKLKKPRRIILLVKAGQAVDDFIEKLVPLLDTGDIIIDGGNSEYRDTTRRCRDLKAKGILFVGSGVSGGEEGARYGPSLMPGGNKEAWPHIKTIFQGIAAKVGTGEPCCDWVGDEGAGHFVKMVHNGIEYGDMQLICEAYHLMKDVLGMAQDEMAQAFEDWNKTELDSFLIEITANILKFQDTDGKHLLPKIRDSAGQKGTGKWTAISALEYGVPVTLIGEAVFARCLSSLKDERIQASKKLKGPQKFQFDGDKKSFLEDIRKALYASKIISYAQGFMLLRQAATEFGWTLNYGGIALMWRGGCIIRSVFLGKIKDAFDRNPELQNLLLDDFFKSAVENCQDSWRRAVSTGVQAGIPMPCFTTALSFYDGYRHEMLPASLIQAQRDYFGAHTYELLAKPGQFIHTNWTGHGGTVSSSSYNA
# Chain of NAD(+) hydrolase SARM1 (Homo sapiens) (Q6SZW1 whole entry, looked up, the tested form may be a part): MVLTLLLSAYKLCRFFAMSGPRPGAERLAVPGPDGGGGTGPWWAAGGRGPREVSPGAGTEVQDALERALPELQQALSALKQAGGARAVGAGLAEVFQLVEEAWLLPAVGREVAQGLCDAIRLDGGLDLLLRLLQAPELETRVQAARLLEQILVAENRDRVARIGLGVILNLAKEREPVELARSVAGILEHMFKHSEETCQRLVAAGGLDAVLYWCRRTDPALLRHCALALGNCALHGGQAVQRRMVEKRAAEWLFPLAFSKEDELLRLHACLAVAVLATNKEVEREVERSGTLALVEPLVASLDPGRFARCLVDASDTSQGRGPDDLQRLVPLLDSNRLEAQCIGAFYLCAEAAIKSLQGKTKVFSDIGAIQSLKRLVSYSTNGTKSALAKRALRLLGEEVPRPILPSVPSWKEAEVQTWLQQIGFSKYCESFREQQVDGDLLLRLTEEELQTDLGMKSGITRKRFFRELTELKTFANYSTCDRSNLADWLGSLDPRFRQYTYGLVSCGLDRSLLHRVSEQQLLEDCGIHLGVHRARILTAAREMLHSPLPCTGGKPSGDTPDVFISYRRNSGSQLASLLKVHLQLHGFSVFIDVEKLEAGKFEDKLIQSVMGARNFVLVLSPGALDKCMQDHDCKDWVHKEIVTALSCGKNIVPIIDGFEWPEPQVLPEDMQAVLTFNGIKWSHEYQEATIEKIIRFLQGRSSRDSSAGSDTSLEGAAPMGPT
smiles,measurement,setting,value
CC(=O)[O][Hg][c]1ccccc1,score,[1],-0.45
same,cytochrome c release ratio,[2],1.06
same,inhibition of aggregation,[3],-25.5%
same,parasite load remaining,[4],3.54% (inactive) and -0.265% (inactive)
same,viability,[4],23.1% and 0.225%
same,nuclear beta-catenin stimulation,[5]; at 10 µM,14.5% (inactive)
same,nuclear beta-catenin stimulation,"[5]; stimulation, at 2 µM",13.2%
same,insulin secretion stimulation,[6],15.9% (inactive)
same,viability decrease,[7],103% (active)
same,tube area decrease,[8],110% (active)
same,GLP1 secretion stimulation,[9],49.8% (active)
same,inhibition of viability,[10],103% (active)
same,viability decrease (inhibition),[11],144% (active)
same,viability decrease (inhibition),[12],105% (active)
same,inhibition,[13],-9.01% (inactive)
same,activity remaining,[14],-6.18% (active)
same,fold change,[15]; stronger effect = lower value,0.775 (inactive)
same,fold change,[15]; [20],1.65
same,cell count,[15]; [21],334
same,cell count,[15]; [22],432
same,remaining NAD,[16],63 nM (active)
same,luciferase signal,[17],32 AU (inactive)
Clc1ccc(CSC(Cn2ccnc2)c2ccc(Cl)cc2Cl)cc1 (centres undefined),score,[1],0.02
same,cytochrome c release ratio,[2],1.53
same,inhibition of aggregation,[3],26.4%
same,parasite load remaining,[4],45.1% (inactive) and 43.8% (inactive) and 9.3% (inactive)
same,viability,[4],77.3% and 59.6% and 86.4%
same,nuclear beta-catenin stimulation,[5]; at 10 µM,4.8% (inactive)
same,nuclear beta-catenin stimulation,"[5]; stimulation, at 2 µM",1.5%
same,insulin secretion stimulation,[6],2.6% (inactive)
same,viability decrease,[7],101% (active)
same,tube area decrease,[8],110% (active)
same,GLP1 secretion stimulation,[9],45.8% (active)
same,inhibition of viability,[10],102% (active)
same,viability decrease (inhibition),[11],141% (active)
same,viability decrease (inhibition),[12],104% (active)
same,inhibition,[13],1.36% (inactive)
same,red/green cell ratio (normalised),[18]; actives lie on both sides,0.91 (inactive)
same,normalised cell number,[18]; measured here: epithelial PC-3E GFP cell survival,1.1
same,normalised cell number,[18]; measured here: mesenchymal TEM4-18 mCherry cell survival,1
same,activity remaining,[14],106% (inactive)
same,fold change,[15]; stronger effect = lower value,0.925 (inactive) and 0.946 (inactive) and 1.1 (inactive)
same,fold change,[15]; [20],1.29 and 0.637 and 1.2
same,cell count,[15]; [21],6020 and 7170 and 8360
same,cell count,[15]; [22],6500 and 7580 and 7600
same,z-score,"[19]; MELAS cybrid survival, CellTiter-Glo 48 h, stronger effect = higher value",-0.246 (inactive) and 0.0301 (inactive)
same,z-score,"[19]; Rieske KO mouse fibroblast survival, CellTiter-Glo 72 h",-0.177 and -0.00115
same,remaining NAD,[16],10 nM (inactive)
same,luciferase signal,[17],44 AU (inactive)
